TDP1 cell noCPT: qHTS for Inhibitors of human tyrosyl-DNA phosphodiesterase 1 (TDP1): qHTS in cells in absence of CPT; DT40 Tdp1-/- hTDP1 cells, no CPT, ATP luminescence, 48 h; Potency, µM (series often up to 46.2 µM), without a hit: at the highest dose activity change, negative = growth inhibition, actives largely listed as inhibitors; 420,000 tested, 15% active; note: potency is the fitted concentration of half-maximal effect; nearly all actives have a fitted effect of over 55% in size
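Camptothecin absent (DMSO only). Human TDP1-complemented DT40 knockout cells, 400 cells/well, 37 °C for minimum 48 hr; ATP measured via CellTiter-Glo, 30 min dark incubation, luminescence.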
Six1-Eya2 blk: inhibitors of human Six1/Eya2 interaction; Q15475+O00167; AlphaScreen GST-Six1/His-Eya2 binding, biochemical; hits give low values; activity change, % (concentration not given with the values); 360,000 tested, 0.56% active; AID 651725; in the data active = activity change below about -65%; inconclusive = mostly about -30% to -63%
Target sequence (O00167 whole entry, looked up): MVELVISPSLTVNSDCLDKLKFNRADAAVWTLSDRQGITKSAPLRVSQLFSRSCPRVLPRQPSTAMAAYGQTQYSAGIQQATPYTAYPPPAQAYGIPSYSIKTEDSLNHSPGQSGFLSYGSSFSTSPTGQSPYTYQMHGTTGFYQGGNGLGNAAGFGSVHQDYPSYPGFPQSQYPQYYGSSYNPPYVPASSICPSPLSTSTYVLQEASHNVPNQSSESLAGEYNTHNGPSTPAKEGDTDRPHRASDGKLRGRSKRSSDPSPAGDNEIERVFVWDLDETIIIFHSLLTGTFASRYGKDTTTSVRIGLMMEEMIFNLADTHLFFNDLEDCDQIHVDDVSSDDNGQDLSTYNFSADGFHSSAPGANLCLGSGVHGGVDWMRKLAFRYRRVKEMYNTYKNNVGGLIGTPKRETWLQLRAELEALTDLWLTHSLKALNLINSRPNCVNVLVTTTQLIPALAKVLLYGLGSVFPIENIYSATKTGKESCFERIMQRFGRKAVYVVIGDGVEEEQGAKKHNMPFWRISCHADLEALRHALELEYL
Target sequence (Q15475 whole entry, looked up): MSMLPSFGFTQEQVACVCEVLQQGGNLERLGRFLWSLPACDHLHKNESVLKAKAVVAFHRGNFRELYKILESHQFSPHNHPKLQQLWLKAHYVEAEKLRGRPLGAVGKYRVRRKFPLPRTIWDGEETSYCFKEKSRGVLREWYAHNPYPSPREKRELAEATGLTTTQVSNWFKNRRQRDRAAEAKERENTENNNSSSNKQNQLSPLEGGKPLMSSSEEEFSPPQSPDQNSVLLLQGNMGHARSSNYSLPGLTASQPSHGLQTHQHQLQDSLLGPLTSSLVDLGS
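GST-Six1 + His-Eya2 (5X stock: 250/500 nM); Tris pH 8.0, 300 mM NaCl, 0.05% BSA, 0.02% Tween 20; GSH donor/Ni acceptor beads; 1 h 37 °C dark; AlphaScreen readout.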
CtBP-E1A blk: inhibitors of CtBP/E1A interaction | activity change, % (no concentration beside the values) | 340,000 tested, 0.49% active | AlphaScreen GST-E1A/His-CtBP binding, 1536-well; hits give low values; in the data active = activity change below about -65%; inconclusive = mostly about -30% to -63%
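AlphaScreen with 125 nM GST-E1A and 125 nM His-CtBP (5X stocks) in Tris pH 8.0, 300 mM NaCl, BSA, Tween 20, TCEP. Compounds preincubated 2 h at 37 deg C, then glutathione donor/nickel acceptor beads added for 1 h at 37 deg C in dark.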
TDP1 cell CPT: growth inhibition of DT40 Tdp1-/-;hTDP1 cells with camptothecin (screen for TDP1 inhibitors); chicken DT40 Tdp1-/-;hTDP1 cells + 20 nM CPT, ATP luminescence, 48 h; Potency, µM (doses to about 46.2 µM), without a hit: top-dose activity change, negative = growth inhibition, actives largely listed as inhibitors; 420,000 tested, 12% active; AID 686979; note: potency is the fitted concentration of half-maximal effect; nearly all actives have a fitted effect of over 55% in size
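Cell growth measured by CellTiter-Glo luminescence after a minimum 48 h, 37 C compound exposure with 20 nM CPT in Tdp1-knockout DT40 cells stably expressing hTDP1, seeded 400/well; qHTS titration format.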
TDP1 inh: blocks human tyrosyl-DNA phosphodiesterase 1; Q9NUW8; recombinant TDP1, AlphaScreen DNA substrate cleavage; Potency, µM (series often up to 130 µM), for the others: top-dose activity change, negative = inhibition, most hits filed as inhibitors; 350,000 tested, 0.28% active; note: potency is the fitted concentration of half-maximal effect; nearly all actives have a fitted effect of over 40% in size
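E. coli-derived human Tdp1, 1 nM final. Cpd preinc 15 min RT; substrate 15 nM final, 5 min RT; AS bead mix 10 ug/ml final, 10 min RT. Signal loss = tyrosine-FITC cleavage. No-enzyme wells = max signal.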
IL1B secr inh: inflammasome signaling inhibition, IL-1 beta readout | 360,000 tested, 4.7% active | THP-1 LPS/ATP IL-1B secretion, AlphaLISA, 16 h; hits give low values | activity change, % at 57.5 µM; in the data active = activity change below about -50%; inconclusive = mostly about -30% to -49%
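THP-1 cells pretreated 1 hr with compounds (up to 57.5 uM final), then stimulated with LPS (250 ng/mL final) plus ATP (1.25 mM final); secreted IL-1B measured by AlphaLISA after 16 hr, decreased signal indicating inhibition.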
* hit, by the source's call; ? = inconclusive; / = no result given; [ ] = another dose, or the depositor's remark. The list is not random: actives were taken first. Their share in the collection is about 18%. Unless noted, calls come from the whole dose curve; as a rule, active = well fitted curve in the direction sought with a large enough effect; inconclusive = small, poorly fitted or top-dose-only effect, or another doubt; inactive = no such curve, though single readings can be large; an effect the other way counts as inactive or inconclusive. % is set by controls: 0 for no effect and ±100 for the full control effect.

SMILES	TDP1 cell noCPT	Six1-Eya2 blk	CtBP-E1A blk	TDP1 cell CPT	TDP1 inh	IL1B secr inh
Cc1ccccc1OCC(=O)OCC(=O)NCc1cccs1	-12.5%	3.0	3.4	-6.8%	1.9%	10.8
Cc1sc2nc(SCCN(C)C)n(-c3ccccc3)c(=O)c2c1-c1ccc(F)cc1	25.9µM*	-9.5	?	18.4µM*	4.0%[0.0935 µM]	-16.6
COc1ccc(N2CCN(c3oc(/C=C/c4cc(OC)c(OC)c(OC)c4)nc3C#N)CC2)cc1	3.66µM*	/	/	2.91µM*	0.0%	/
CCC(C)CCCCCCCCCCC(=O)O (stereo not given)	-13.5%	-9.0	4.8	-8.8%	/	8.4
CCCCCCCCN1C(=O)[C@H](CC(=O)NCc2ccc(C)o2)C[C@@]2(C(=O)OC)CCCCC=C12	20.6µM*	8.2	21.0	?	/	-53.9*
COC(=O)c1c(-c2ccc(Cl)cc2)noc1N1CCN(c2ccccc2OC)CC1	?	/	/	?	5.4%	/
Cc1cc(NC(=O)Nc2cccc3ccccc23)no1	?	-0.5	-1.0	9.2µM*	4.8%	7.7
COc1ccc(CCNC(=O)c2cc(Nc3cc(C)cc(C)c3)nc3ccccc23)cc1OC	8.2µM*	/	/	8.2µM*	0.0%	/
O=C1CNC(=S)N1c1nc(-c2ccccc2)cs1	-9.9%	3.2	-10.3	-4.8%	1.9%	-8.7
COc1ccc(NC(=O)Cn2nnc(-c3ccccc3N)n2)cc1OC	-11.8%	-2.1	10.8	-18.5%	3.3%	9.6
COc1ccc(CN(CC(=O)NCC2CCCO2)C(=O)CCC(=O)Nc2cc(C)on2)cc1 (stereo not given)	-10.1%	1.8	3.8	-9.0%	0.0%	0.0
O=C(c1ccc(CN2CCc3ccccc3C2)cc1)N1CCCCC1	?	-4.3	-0.8	-27.8%	-2.1%	8.0
Cc1cc(C2=NNC(=NC3CC3)SC2)c(C)n1-c1ccccc1	23.1µM*	-5.8	/	?	7.9%	-6.6
CCc1ccccc1NC(=O)CCN1C(=O)C2C3CCC(C3)C2C1=O (stereo not given)	1.4%	-7.2	12.9	1.3%	-2.6%	-2.6
CC1CCCCC1NC(=O)COC(=O)c1cccn1C (stereo not given)	-4.4%	7.8	/	2.1%	2.0%	0.4
O=C(CN1CCCN(Cc2ccc(F)cc2Cl)C1=O)NCc1ccccc1	?	1.7	-2.1	?	3.2%	12.1
O=C(NCc1ccco1)C1CCCCN1S(=O)(=O)c1ccc(F)cc1 (stereo not given)	-24.7%	-3.0	1.1	-5.4%	4.9%	21.8
Cc1ccccc1NC(=O)c1ccc(CNS(=O)(=O)c2ccc3c(c2)C(C)(C)C(=O)N3C)cc1	?	/	/	?	2.6%	/
CCc1cccc2c(-c3ccccc3)nc(SCC(=O)Nc3ccccc3OC)nc12	18.4µM*	/	/	?	2.3%	/
Cc1ccc(/C=C2\SC(=S)N(/N=C/c3cc([N+](=O)[O-])ccc3O)C2=O)o1	?	-88.9*	-92.6*	?	?	0.5
COC(=O)c1c(C)[nH]c(C(=O)OC(C)C(=O)NC2CCCCC2C)c1C (stereo not given)	?	9.9	-16.0	11.6µM*	/	-0.2
O=C(C1CCN(c2nnc(-n3cccc3)s2)CC1)N1CCN(Cc2ccc3c(c2)OCO3)CC1	14.6µM*	-3.7	-10.3	?	-2.6%	2.1
CCOC(=O)C1=C(N)Oc2cc(O)ccc2C1c1ccc([N+](=O)[O-])cc1 (stereo not given)	-16.9%	-3.6	-5.3	0.5%	0.0%	-69.8*
Cc1cccn2c(=O)c(/C=C(\C#N)c3nc4ccccc4s3)c(Oc3ccc(Br)cc3)nc12	6.51µM*	/	/	7.31µM*	-5.3%	/
COC(=O)C1=C(C)OC(N)=C(C#N)C1c1ccccc1F (stereo not given)	-9.3%	3.2	2.7	-22.4%	5.1%	-14.9
SMILES	TDP1 cell noCPT	Six1-Eya2 blk	CtBP-E1A blk	TDP1 cell CPT	TDP1 inh	IL1B secr inh
Cc1cc(C(=O)CN2C(=O)CN(C)C2=O)c(C)n1-c1cccc(S(=O)(=O)N2CCOCC2)c1	4.61µM*	-1.6	/	-16.6%	2.5%	-9.6
CCOP(=O)(OCC)c1nc(-c2ccc(Cl)cc2Cl)oc1N1CCOCC1	?	1.6	/	?	4.8%	-19.5
CN(C)c1ccc(CNC(=O)C2Cc3c(-c4ccccc4Oc4ccccc4)ccnc3O2)cc1 (stereo not given)	?	-66.0*	?	?	/	-7.8
NC(=O)CCc1nc2cc(C(F)(F)F)ccc2n(Cc2ccccc2)c1=O	?	-6.3	5.4	-15.4%	10.8%	-11.5
Cc1cc(NCCc2ccc(Cl)cc2)n2ncnc2n1	?	1.5	0.5	-4.7%	-2.5%	39.6
COc1ccc(CNC(=O)Cn2cnc3c(OCc4ccccc4)ncnc32)cc1	?	5.3	-6.8	-19.6%	0.0%	43.6
SCc1nc2ccccc2[nH]1	10µM*	/	/	?	/	/
Cc1cn(CC(=O)NCCCc2ccccc2)c(=O)[nH]c1=O	-14.7%	7.4	-13.8	-4.8%	/	20.0
O=C(CC1SC2=NCCN2C1=O)Nc1ccc(Br)cc1 (stereo not given)	-2.0%	3.5	1.5	-2.4%	1.6%[56.1 µM]	-1.1
COC(=O)c1cccc(Nc2c3c(nc4ccccc24)CCC3)c1	10.3µM*	-3.5	1.8	7.31µM*	/	-97.5*
O=C(Cc1ccccc1)Nc1ccc(-c2nnc(-c3ccco3)o2)cc1	-7.3%	0.0	-0.4	-20.0%	-5.0%	4.4
CCCn1c(CCC(=O)Nc2cc(Cl)c(OC)cc2OC)nc2cccnc21	16.4µM*	/	/	?	3.8%	/
COc1cccc(NC(=O)CSc2ncc3c(n2)-c2ccc(Cl)cc2N(C)S3(=O)=O)c1	-29.8%	/	/	-16.2%	7.9%	/
Cc1cc(S(=O)(=O)Nc2ccc(C(=O)NCCCn3ccnc3)cc2)ccc1F	6.6%	4.5	2.3	1.3%	/	-5.1
CC(=O)c1c(C(C)=O)c(C)n(-c2nc(-c3ccc(C)c(C)c3)c(C)s2)c1C	23.1µM*	-1.8	-0.1	18.4µM*	3.2%	-66.8*
Cc1cc(C)n(-c2ccc(C(=O)N3CCc4ccccc43)cc2)n1	16.4µM*	7.1	-1.7	?	7.7%	?
Cc1cc(C)c2oc(C(=O)N(Cc3cccs3)C3CCS(=O)(=O)C3)cc(=O)c2c1 (stereo not given)	?	5.2	4.5	?	-2.8%	-5.2
O=C(N/N=C/c1ccc(O)cc1)c1cc(-c2ccccc2)nc2ccccc12	?	-7.3	-1.0	?	/	25.7
COc1ccc(NC(=O)c2cc(-c3ccncc3)nc3ccc(Br)cc23)cc1OC	20.6µM*	-3.1	7.3	?	-0.2%	-5.5
COc1ccc(NC(=O)Cn2nnc(-c3ccccc3NC(=O)c3ccco3)n2)cc1	2.59µM*	0.9	14.5	2.91µM*	4.0%	-1.6
COc1cc(NS(=O)(=O)c2ccc(NC(=S)NC(=O)c3sc4ccccc4c3Cl)cc2)nc(OC)n1	-17.7%	-15.2	-28.7	7.4%	0.6%	36.8
CC(C)N1C(=O)C(O)(C2COC(C)(C)CC2=O)c2ccccc21 (stereo not given)	7.31µM*	43.2	-23.8	5.8µM*	2.4%	-2.9
COc1ccc(Cl)cc1C(=O)C1CCCN(Cc2cnc(N3CCOCC3)s2)C1 (stereo not given)	29.1µM*	-0.8	-14.4	?	4.8%	0.6
